This note sets out measurements from the supplement of paper PMC12350171.

Where a name gives a salt, the structure may show the parent alone. Unmarked numbers belong to inactive results.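 Rule for the calls: active = AUC significantly below DMSO controls by Student t-fit with adjusted P under 0.01; inactive = not significantly reduced.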

In the assay the test system is Haemophilus parainfluenzae. Kind of assay: growth AUC normalised to DMSO control (fraction of control); higher = less growth inhibition, active = hit call of the paper. The settings on record: 20 µM. The essentials: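 Three biological replicates were carried out, with OD578 read hourly for 24 h. Before inoculation at a starting OD578 of 0.01, pathogens were passaged anaerobically twice; plates were pre-reduced mGAM containing 20 μM compound and 1% DMSO, sealed with breathable membranes, and the Haemophilus parainfluenzae medium carried added hemin and NAD. Area under each growth curve was calculated by the trapezoidal rule up to the exponential-to-stationary transition and normalised to DMSO controls on the same plate.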
As to `O=C1Cc2cc(CCN3CCN(c4nsc5ccccc45)CC3)c(Cl)cc2N1` [Ziprasidone  hydrochloride monohydrate], the “growth AUC normalised to DMSO control” value is 1.03.
In the case of `COc1ccc2[nH]c([S+]([O-])Cc3ncc(C)c(OC)c3C)nc2n1` (centres undefined) [Tenatoprazole], the “growth AUC normalised to DMSO control” value is 0.978.
Consider `CCN(CC)CCOC(=O)C1(c2ccc([N+](=O)[O-])cc2)CCCC1` [Nitrocaramiphen hydrochloride], for which the “growth AUC normalised to DMSO control” value was 1.01.
Take `Cc1nc2ccccn2c(=O)c1CCN1CCC(C(=O)c2ccc(F)cc2)CC1` [Pirenperone]: the “growth AUC normalised to DMSO control” value was 0.982.
As for `CC1=C(/C=C/C(C)=C/C=C/C(C)=C\C(=O)O)C(C)(C)CCC1` [Isotretinoin], the “growth AUC normalised to DMSO control” value is 1.02.
For the compound `CC(=O)S[C@@H]1CC2=CC(=O)CC[C@]2(C)[C@H]2CC[C@@]3(C)[C@@H](CC[C@@]34CCC(=O)O4)[C@H]12` [Spironolactone], the “growth AUC normalised to DMSO control” value is 0.891.
Take `CNCCC=C1c2ccccc2C=Cc2ccccc21` [Norcyclobenzaprine]: the “growth AUC normalised to DMSO control” value is 0.91.
As for `CNCCC(Oc1ccccc1OC)c1ccccc1` (centres undefined) [Nisoxetine hydrochloride], the “growth AUC normalised to DMSO control” value was 1.02.
In the case of `NNCCc1ccccc1` [Phenelzine sulfate], the “growth AUC normalised to DMSO control” value was 1.02.
For `Nc1ncn(C2OC(CO)C(O)C2O)c(=O)n1` (centres undefined) [Azacytidine-5], the “growth AUC normalised to DMSO control” value was 0.781.
In the case of `NS(=O)(=O)c1cc2c(cc1Cl)NCNS2(=O)=O` [Hydrochlorothiazide] it was 0.967; in that of `CC(C)NCC(O)c1ccc(NS(C)(=O)=O)cc1` (centres undefined) [Sotalol hydrochloride], 1; in that of `CCn1cc(C(=O)O)c(=O)c2cc(F)c(N3CCN(C)CC3)cc21` [Pefloxacin], 0.0557 (active).
In the case of `CC(=O)OCC(=O)[C@@]1(O)CC[C@H]2[C@@H]3CCC4=CC(=O)CC[C@]4(C)[C@H]3[C@@H](O)C[C@@]21C` [Cortisol acetate], the “growth AUC normalised to DMSO control” value is 1.02.
As to `CCOC(=O)[C@@](C)(N)Cc1ccc(O)c(O)c1` [Methyldopate hydrochloride], the “growth AUC normalised to DMSO control” value was 0.995.
To `COc1cc2nc(N(C)CCCNC(=O)C3CCCO3)nc(N)c2cc1OC` (centres undefined) [Alfuzosin hydrochloride] belongs 1.03; to `Cc1cc(C(=O)NNCc2ccccc2)no1` [Isocarboxazid], 1.06; to `CC(C)NCC(O)c1ccc2ccccc2c1` (centres undefined) [Pronethalol hydrochloride], 1.
In the case of `CC(=O)NCCCS(=O)(=O)O` [Acamprosate calcium] it was 0.988; in that of `O=c1cc(-c2ccc(O)c(O)c2)oc2cc(O)cc(O)c12` [Luteolin], 1.02.
As to `CCN1CCN(C(=O)N[C@@H](C(=O)N[C@@H]2C(=O)N3C(C(=O)O)=C(CSc4nnnn4C)CS[C@H]23)c2ccc(O)cc2)C(=O)C1=O` [Cefoperazone dihydrate], the “growth AUC normalised to DMSO control” value is 0.0355 (active).
For the compound `c1ccc2[nH]c(-c3cscn3)nc2c1` [Tiabendazole], the “growth AUC normalised to DMSO control” value was 1.06.
To `CN1[C@@H]2CC[C@H]1C[C@@H](OC(=O)c1c[nH]c3ccccc13)C2` [Tropisetron hydrochloride] belongs 1; to `CN1CCc2c(c3ccccc3n2Cc2ccccc2)C1` [Mebhydroline 1,5-naphtalenedisulfonate], 0.932; to `CC(C(=O)O)c1ccc(N2Cc3ccccc3C2=O)cc1` (centres undefined) [Indoprofen], 1.02.
In the case of `CCCC(=O)Nc1ncnc2c1ncn2[C@@H]1O[C@@H]2COP(=O)(O)O[C@H]2[C@H]1OC(=O)CCC` [Bucladesine sodium salt], the “growth AUC normalised to DMSO control” value is 1.
For `COC(=O)Nc1nc2ccc(SC(C)C)cc2[nH]1` [Methiazole], the “growth AUC normalised to DMSO control” value is 1.05.
In the case of `C[C@]12CC[C@@H]3c4ccc(O)cc4CC[C@H]3[C@@H]1CCC2=O` [Estrone], the “growth AUC normalised to DMSO control” value was 0.966.
For `CN1CCC(=C2c3ccccc3C=Cc3ccccc32)CC1` [Cyproheptadine hydrochloride], the “growth AUC normalised to DMSO control” value is 0.921.
With `Cc1cn([C@H]2C[C@H](N=[N+]=[N-])[C@@H](CO)O2)c(=O)[nH]c1=O` [Zidovudine], the “growth AUC normalised to DMSO control” value was 0.581 (active).
On to `CCC1(C)CC(=O)NC1=O` (centres undefined) [Ethosuximide], for which the “growth AUC normalised to DMSO control” value was 1.06.
On to `CCN1C(=O)NC(c2ccccc2)C1=O` (centres undefined) [Ethotoin], for which the “growth AUC normalised to DMSO control” value was 1.01.
In the case of `Nc1ccc(S(N)(=O)=O)cc1` [Sulfanilamide] it was 0.997; in that of `O=C(O)CCC(=O)Nc1ccc(S(=O)(=O)Nc2nccs2)cc1` [Succinylsulfathiazole], 1.01; in that of `CNS(=O)(=O)Cc1ccc2[nH]cc(CCN(C)C)c2c1` [Sumatriptan succinate], 0.984.
To `O=c1n(CCCN2CCN(c3cccc(Cl)c3)CC2)nc2ccccn12` [Trazodone hydrochloride] belongs 0.98; to `N[C@@H](Cc1cc(I)c(Oc2cc(I)c(O)c(I)c2)c(I)c1)C(=O)O` [(L) Thyroxine], 0.96; to `CC(=O)N[C@@H](CS)C(=O)O` [Acetylcysteine], 1.07.
To `O=C(CCCN1CCC(O)(c2ccc(Br)cc2)CC1)c1ccc(F)cc1` [Bromperidol] belongs 1.02.
